# Source: the antibiotic and cytotoxicity screens of Wong et al. (2023)
# About 3,300 (8.5%) of roughly 39,000 compounds were called active. The sample as a whole holds a higher share of actives than the screen did.
# Tested on: HepG2
# Experiment: cytotoxicity call (relative viability < 0.9)
# Conditions: 10 µM
row,Structure (SMILES),cytotoxicity call
1,Nc1ncnc2c1ncn2[C@@H]1O[C@H](COP(=O)(O)OP(=O)(O)OP(=O)(O)OP(=O)(O)OC[C@H]2O[C@@H](n3cnc4c(N)ncnc43)[C@H](O)[C@@H]2O)[C@@H](O)[C@H]1O,active
2,COc1ccc(S(=O)(=O)Nc2ccc3c(c2)CC(=O)N([C@@H](C)CO)C[C@H](C)[C@H](CN(C)C)O3)cc1,inactive
3,COc1ccc(CCNC(=O)[C@@H]2c3ccccc3C(=O)N(Cc3ccccc3OC)[C@H]2c2ccc(CO)cc2)cc1,inactive
4,C[C@H](CO)N1C[C@H](C)[C@H](CN(C)S(=O)(=O)c2ccccc2)Oc2c(NC(=O)Nc3cccc4ccccc34)cccc2C1=O,inactive
5,C[C@H](CO)N1C[C@H](C)[C@@H](CN(C)CC2CCCCC2)OCCCC[C@H](C)Oc2ccc(NC(=O)Nc3ccc4c(c3)OCO4)cc2C1=O,inactive
6,C[C@H](CO)N1C[C@H](C)[C@H](CN(C)C(=O)NC2CCCCC2)Oc2ccc(NC(=O)Cn3cnnn3)cc2CC1=O,inactive
7,CN(C)CCCNC(=O)C[C@@H]1CC[C@@H]2[C@H](COc3ccc(NC(=O)c4ccc5c(c4)OCO5)cc3C(=O)N2C)O1,inactive
8,Cc1ccc(S(=O)(=O)Nc2ccc3c(c2)C(=O)N([C@H](C)CO)C[C@H](C)[C@H](CN(C)C(=O)Nc2ccc(F)cc2)OCCCC[C@H](C)O3)cc1,inactive
9,CC1(C)C[C@@](CCN)(Cc2ccccc2)CCO1,inactive
10,Cn1c(=O)c2c(ncn2CC(=O)Nc2nc3ccccc3[nH]2)n(C)c1=O,inactive
11,C[C@@H]1CN([C@H](C)CO)C(=O)c2c(c3ccccc3n2C)-c2ccccc2CO[C@H]1CN(C)C(=O)Nc1ccc(-c2ccccc2)cc1,active
12,CC(C)NC(=O)[C@@]1(c2ccc([N+](=O)[O-])cc2)CC(=O)N(CC23CC4CC(CC(C4)C2)C3)[C@@H]1c1ccc(CO)cc1I,active
13,O=C(Cc1ccccn1)NCC[C@H]1CC[C@H](NC(=O)CN2CCOCC2)[C@H](CO)O1,inactive
14,Cc1noc(C)c1NC(=O)Nc1ccc2c(c1)C(=O)N([C@H](C)CO)C[C@H](C)[C@@H](CN(C)Cc1ccc(Cl)c(Cl)c1)O2,inactive
15,COc1ccccc1S(=O)(=O)N(C)C[C@H]1Oc2ncc(Br)cc2C(=O)N([C@@H](C)CO)C[C@H]1C,inactive
16,C[C@@H]1CCCCO[C@@H](CN(C)Cc2ccc(C(F)(F)F)cc2)[C@H](C)CN([C@@H](C)CO)C(=O)c2cc(NS(=O)(=O)c3cccs3)ccc2O1,inactive
17,CC(C)NC(=O)[C@@H]1c2ccccc2C(=O)N(Cc2cc(C(F)(F)F)cc(C(F)(F)F)c2)[C@H]1c1ccc(CO)cc1,inactive
18,O=C(Oc1cccc2cccnc12)c1ccccc1,active
19,O=C(Nc1cc(Cl)cc(Cl)c1O)c1c(O)c(Cl)cc(Cl)c1Cl,inactive
20,C[C@@H]1CCCCO[C@H](CN(C)Cc2ccc(C(F)(F)F)cc2)[C@@H](C)CN([C@@H](C)CO)C(=O)c2cc(NS(=O)(=O)c3cccs3)ccc2O1,inactive
21,CCOP(=O)(CC(=O)O[C@H]1[C@H](OC(=O)Nc2ccccc2-c2ccccc2)[C@H](OC(=O)Nc2ccccc2-c2ccccc2)[C@@H](OC)O[C@@H]1COC(=O)NCCCCCC(=O)NO)OCC,active
22,C[C@@H]1CN([C@H](C)CO)C(=O)c2c(c3ccccc3n2C)-c2ccccc2CO[C@@H]1CN(C)CC1CCCCC1,inactive
23,O/N=C/c1ccc2ccccc2c1,inactive
24,Cc1noc(C)c1NC(=O)Nc1cccc2c1O[C@@H](CN(C)S(=O)(=O)c1cn(C)cn1)[C@@H](C)CN([C@H](C)CO)C2=O,inactive
25,COc1ccc(CN(C)C[C@@H]2OCCCC[C@@H](C)Oc3ccc(NC(=O)Nc4ccc(C(F)(F)F)cc4)cc3C(=O)N([C@H](C)CO)C[C@@H]2C)cc1,active

row,Structure (SMILES),cytotoxicity call
1,C[C@@H]1CN([C@H](C)CO)C(=O)Cc2cc(NS(=O)(=O)c3ccccc3)ccc2O[C@H]1CN(C)Cc1ccc(-c2ccccc2)cc1,inactive
2,C[C@@H]1CCCCO[C@H](CN(C)CC2CCCCC2)[C@@H](C)CN([C@H](C)CO)C(=O)c2cc(NS(=O)(=O)c3ccc(F)cc3)ccc2O1,inactive
3,C[C@H](CO)N1C[C@H](C)[C@@H](CN(C)S(=O)(=O)c2ccccc2F)Oc2cc(C#Cc3cccc(F)c3)ccc2S1(=O)=O,inactive
4,CCC(=O)OC1C2CC3=C4CC(=O)OC(c5ccoc5)C4(C)CCC3C(C)(C2=O)C(CC(=O)OC)C1(C)C (configuration not stated),inactive
5,C[C@@H]1CCCCO[C@@H](CN(C)C(=O)Nc2ccc(F)cc2)[C@H](C)CN([C@H](C)CO)C(=O)c2cc(NC(=O)c3ccncc3)ccc2O1,inactive
6,C[C@H]1CN([C@@H](C)CO)C(=O)Cc2cc(NS(=O)(=O)c3ccccc3)ccc2O[C@H]1CN(C)CC1CC1,inactive
7,O=C(c1ccco1)N1CCNCC1,inactive
8,Cc1noc(C)c1NC(=O)Nc1ccc2c(c1)C(=O)N([C@@H](C)CO)C[C@H](C)[C@H](CN(C)Cc1ccc(C(F)(F)F)cc1)OCCCC[C@@H](C)O2,inactive
9,COCCOC(=O)C1=C(C)NC(C)=C(C(=O)OC(C)C)C1c1cccc([N+](=O)[O-])c1 (configuration not stated),inactive
10,Cc1ccc(S(=O)(=O)N(C)C[C@H]2Oc3c(NC(=O)Nc4ccc(C(F)(F)F)cc4)cccc3C(=O)N([C@@H](C)CO)C[C@H]2C)cc1,active
11,C[C@@H]1CCCCO[C@@H](CN(C)CC2CCCCC2)[C@H](C)CN([C@@H](C)CO)C(=O)c2cc(NC(=O)Nc3ccc(C(F)(F)F)cc3)ccc2O1,active
12,COc1ccc(NC(=O)Nc2ccc3c(c2)C(=O)N([C@H](C)CO)C[C@@H](C)[C@@H](CN(C)Cc2ccc4c(c2)OCO4)OCCCC[C@@H](C)O3)cc1,active
13,COc1ccc(NC(=O)Nc2ccc3c(c2)C(=O)N([C@H](C)CO)C[C@H](C)[C@H](CN(C)S(=O)(=O)c2ccc(C)cc2)OCCCC[C@@H](C)O3)cc1,inactive
14,C[C@H](CO)N1C[C@H](C)[C@H](CN(C)S(=O)(=O)c2ccc(Cl)cc2)OCCCC[C@H](C)Oc2ccc(NS(=O)(=O)c3ccccc3)cc2C1=O,active
15,CCO[C@@H]1OC(C(=O)N2CCN(Cc3ccccc3)CC2)=C[C@H](c2ccc(Br)cc2)[C@H]1CCCOC(=O)NCCCCCC(=O)NO,inactive
16,Cc1ccc(S(=O)(=O)N(C)C[C@@H]2Oc3ncc(C#CCC(C)C)cc3C(=O)N([C@H](C)CO)C[C@@H]2C)cc1,inactive
17,COc1ccc2c3c([nH]c2c1)[C@@H](CO)N(C[C@]13CN(CCc2ccccc2)C1)C(=O)CN1CCOCC1,inactive
18,O=C(O)[C@H]1CCCC[C@@H]1C(=O)N1CCOCC1,inactive
19,C[C@@H]1CN([C@H](C)CO)C(=O)Cc2cc(NC(=O)Cc3ccccc3)ccc2O[C@@H]1CN(C)S(=O)(=O)c1ccc(F)cc1,inactive
20,C[C@H](CO)N1C[C@H](C)[C@H](CN(C)S(C)(=O)=O)Oc2ccc(NC(=O)c3ccncc3)cc2CC1=O,inactive
21,CC(C)c1c(O)ccc2c1CCC1C(C)(C)CCCC21C (configuration not stated),inactive
22,CN(C)CCC(c1ccccc1)c1ccccn1.O=C(O)C=CC(=O)O (configuration not stated),inactive
23,Nc1ncnc2c1ncn2[C@@H]1O[C@H](C[C@@H](N)CC[C@H](N)C(=O)O)[C@@H](O)[C@H]1O,inactive
24,CCCCC(=O)C1CCCC=C1C(=O)O (configuration not stated),inactive
25,C[C@H](CO)N1C[C@H](C)[C@@H](CN(C)C(=O)Nc2ccccc2)Oc2c(NS(=O)(=O)c3cn(C)cn3)cccc2C1=O,inactive

row,Structure (SMILES),cytotoxicity call
1,C[C@H]1CN([C@@H](C)CO)C(=O)CCCn2nncc2CO[C@@H]1CN(C)C(=O)CCCN(C)C,inactive
2,COc1ccc([C@@H]([C@H](Cc2ccccc2)OC(C)=O)N2C[C@@H]3C(=NO[C@H]3[C@@H](OC(C)=O)c3ccccc3)[C@@H]2Cc2ccccc2)cc1,inactive
3,C[C@H]1CN([C@@H](C)CO)C(=O)c2c(c3ccccc3n2C)-c2ccccc2CO[C@H]1CN(C)S(=O)(=O)c1ccc(Cl)cc1,active
4,COc1ccc(CN(C)C[C@@H]2OCCCC[C@@H](C)Oc3ccc(NC(=O)NC4CCCCC4)cc3C(=O)N([C@H](C)CO)C[C@@H]2C)cc1,inactive
5,CCn1cc(-c2ccnc3[nH]c(-c4cccc(CN(C)C)c4)cc23)c(-c2ccc(NC(=O)N(C)C)cc2)n1,active
6,Cc1noc(C)c1S(=O)(=O)Nc1ccc2c(c1)C(=O)N([C@@H](C)CO)C[C@@H](C)[C@@H](CN(C)S(=O)(=O)c1ccc(Cl)cc1)O2,inactive
7,C[C@H]1CN([C@@H](C)CO)S(=O)(=O)c2ccc(C#Cc3cccc(F)c3)cc2O[C@H]1CN(C)CC1CC1,inactive
8,C[C@@H]1CN([C@@H](C)CO)C(=O)Cc2cc(NC(=O)C3CCCCC3)ccc2O[C@H]1CN(C)Cc1ccc(-c2ccccc2)cc1,inactive
9,COCC(=O)N1CC[C@]2(CC1)CN([C@H](CO)c1[nH]c3cc(ccc3c12)OC)C(=O)Nc1ccccc1F,inactive
10,Cc1c(N)nc([C@H](CC(N)=O)NC[C@H](N)C(N)=O)nc1C(=O)N[C@H](C(=O)N[C@H](C)[C@@H](O)[C@H](C)C(=O)N[C@H](C(=O)NCCc1nc(-c2nc(C(=O)NCCCNCCCCN)cs2)cs1)[C@@H](C)O)[C@@H](O[C@@H]1O[C@@H](CO)[C@@H](O)[C@H](O)[C@@H]1O[C@@H]1O[C@H](CO)[C@@H](O)[C@H](OC(N)=O)[C@@H]1O)c1c[nH]cn1,inactive
11,CCS(=O)(=O)Nc1ccc2c(c1)C(=O)N(C)[C@@H]1CC[C@@H](CC(=O)NCc3ccc(OC)cc3)O[C@H]1CO2,inactive
12,COc1ccc(CN(C)C[C@@H]2Oc3ccc(NC(=O)Nc4ccc(C(F)(F)F)cc4)cc3C(=O)N([C@@H](C)CO)C[C@@H]2C)cc1,active
13,C[C@@H]1CN([C@H](C)CO)C(=O)c2cc(NC(=O)Nc3ccccc3)ccc2O[C@@H](C)CCCCO[C@@H]1CN(C)S(=O)(=O)c1ccccc1,inactive
14,COc1ccc(S(=O)(=O)N(C)C[C@@H]2OCCCC[C@@H](C)Oc3ccc(NS(=O)(=O)c4ccc(Cl)cc4)cc3C(=O)N([C@@H](C)CO)C[C@@H]2C)cc1,inactive
15,C[C@H]1CN([C@@H](C)CO)S(=O)(=O)c2ccc(C#Cc3ccccc3)cc2O[C@H]1CN(C)S(=O)(=O)c1cn(C)cn1,inactive
16,C[C@@H]1CN([C@H](C)CO)C(=O)c2cc(NC(=O)Cc3cn(C)c4ccccc34)ccc2O[C@H]1CN(C)Cc1ccc(Cl)c(Cl)c1,inactive
17,O=C(O)Cn1cccn1,inactive
18,O=C(C[C@H]1CC[C@H]2[C@@H](COC[C@@H](O)CN2S(=O)(=O)c2ccc(F)cc2)O1)N1CCc2ccccc2C1,inactive
19,Cc1ccc(S(=O)(=O)Nc2ccc3c(c2)C(=O)N([C@@H](C)CO)C[C@@H](C)[C@H](CN(C)Cc2ccc(C(F)(F)F)cc2)OCCCC[C@H](C)O3)cc1,active
20,COC(=O)C1=C(C)NC(C)=C(C(=O)OCCCN2CCC(c3ccccc3)(c3ccccc3)CC2)[C@H]1c1cccc([N+](=O)[O-])c1,active
21,O=C(CO)c1ccccc1,inactive
22,C[C@@H]1CCCCO[C@@H](CN(C)S(=O)(=O)c2ccc(Cl)cc2)[C@H](C)CN([C@@H](C)CO)C(=O)c2cc(NC(=O)c3ccncc3)ccc2O1,inactive
23,C[C@@H]1CN([C@H](C)CO)C(=O)c2cc(NC(=O)Cc3ccccc3)ccc2O[C@@H]1CN(C)Cc1ccc(Oc2ccccc2)cc1,inactive
